VP16 counter: Gal4-VP16 reporter inhibition counter-screen; Drosophila S2 Gal4-VP16 UAS-luciferase, luminescence, 20 h; Potency, µM (doses to about 53.6 µM), without a hit: at the highest dose activity, negative = inhibition, actives largely listed as inhibitors; actives 3.5% (n = 310,000);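 note: Gal4-VP16 expression switched on by copper sulfate through the metallothionein promoter; % is set by controls: 0 for no effect and ±100 for the full control effect; nearly all actives have a fitted effect of over 50% in size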
RORgamma inh: blocks mouse ROR gamma transcriptional activity | P51450 | Potency, µM (top dose mostly 53.6 µM), for inactives: at the top dose activity change, negative = inhibition, most hits filed as inhibitors | Drosophila S2 Gal4-RORgamma UAS-luciferase reporter, 20 h | actives 5.4% (n = 310,000); note: % is set by controls: 0 for no effect and ±100 for the full control effect; nearly all actives have a fitted effect of over 60% in size
Target sequence (P51450 whole entry, looked up, the tested form may be a part): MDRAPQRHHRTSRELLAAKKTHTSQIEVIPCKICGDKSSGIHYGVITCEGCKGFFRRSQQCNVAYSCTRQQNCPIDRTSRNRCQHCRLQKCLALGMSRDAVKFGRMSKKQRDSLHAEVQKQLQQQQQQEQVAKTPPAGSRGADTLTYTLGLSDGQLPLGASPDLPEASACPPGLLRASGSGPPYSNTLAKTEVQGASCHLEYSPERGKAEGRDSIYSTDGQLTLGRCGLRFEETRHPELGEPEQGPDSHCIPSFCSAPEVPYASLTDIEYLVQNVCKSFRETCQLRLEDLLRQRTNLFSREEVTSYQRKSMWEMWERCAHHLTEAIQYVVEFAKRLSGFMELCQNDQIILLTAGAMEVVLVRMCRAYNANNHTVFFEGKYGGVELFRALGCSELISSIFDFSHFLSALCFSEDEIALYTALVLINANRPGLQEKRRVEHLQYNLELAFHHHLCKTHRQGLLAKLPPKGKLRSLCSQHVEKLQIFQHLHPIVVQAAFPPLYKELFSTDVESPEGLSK
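Compounds are pin-transferred onto Drosophila Schneider cells expressing a copper-inducible Gal4–ROR gamma transactivation domain fusion. After 1 hr, copper sulfate is added to 700 uM final; luciferase is read 20 hr later.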
Sfp inh: inhibitors of Bacillus subtilis Sfp phosphopantetheinyl transferase; actives 3.5% (n = 310,000); Potency, µM, without a hit: largest response in the series, negative = inhibition, most hits filed as inhibitors; Biochemical Sfp PPTase activity, qHTS; Q9F4F7;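 note: the enzyme is Sfp with the accession as filed and its product quenches rhodamine fluorescence; 0% = enzyme reaction without inhibitor and -100% = no enzyme wells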
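Sfp 15 nM + cpd, 15 min RT; start w/ rhodamine-CoA 5 uM, BHQ-2-YbbR 12.5 uM (final); 50 mM Hepes pH 7.6, 10 mM MgCl2, 0.01% NP-40, 0.01% BSA; read 525/598 nm at 0 and 30 min.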
ClpP mod: qHTS Assay for Activators of ClpP; AID 651965, 2013; purified B. subtilis ClpP, FRET peptide cleavage, 20 min; ATP-dependent Clp protease proteolytic subunit (Bacillus subtilis (strain 168)), P80244; actives 1.9% (n = 340,000); Potency, µM (top dose mostly 57.5 µM), without a hit: at the top dose activity change, negative = active; active = well fitted falling curve with a large enough effect; inconclusive = small, poorly fitted or top-dose-only effect; inactive = no such curve, though single readings can be large or run the other way; note: the source files actives as falling curves though it sought activators and does not explain the sign; nearly all actives have a fitted effect of over 65% in size
Target sequence (P80244 whole entry, looked up): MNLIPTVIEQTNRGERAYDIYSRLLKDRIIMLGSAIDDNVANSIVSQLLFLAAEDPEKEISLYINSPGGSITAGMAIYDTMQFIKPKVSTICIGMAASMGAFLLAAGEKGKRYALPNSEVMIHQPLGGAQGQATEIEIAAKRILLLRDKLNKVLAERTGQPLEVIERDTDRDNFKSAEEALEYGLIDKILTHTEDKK
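ClpP 10 microg/mL final, pH 8 Tris/KCl buffer with BSA, glycerol, Tween-20; compound pinned in; FRET-FV substrate; RT 20 min; Ex320/Em430; ΔFRET vs ADEP 5.8 microM, DMSO, no enzyme.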
Epigenetic derep: regulators of epigenetic silencing causing reporter derepression in mouse cells; murine LDR cells, GFP reporter derepression, 30 h; Potency, µM (top dose mostly 53.9 µM), for the others: at the highest dose GFP activation, most hits filed as activators; actives 0.2% (n = 280,000); AID 1865; note: % of control where 0% means no effect; nearly all actives have a fitted effect of over 60% in size
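Murine LDR cells carrying a silenced, genomically integrated CMV-driven GFP reporter were exposed to compound for 30 hours at 37 C. After PBS washes, GFP-positive cells (20–120 um objects) were counted by laser-scanning microplate cytometry.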
PINK1 modulator: changes PINK1 expression; PINK1 immunofluorescence, high-content cytometry, 24 h; Potency, µM (highest dose often 76.6 µM), for the others: at the top dose activation (PINK1 increase), actives largely listed as activators; actives 0.2% (n = 410,000); active = well fitted activation curve with a large enough effect; inconclusive = small, poorly fitted or top-dose-only effect; cell line not stated here; note: % of control where 0% means no effect; nearly all actives have a fitted effect of over 65% in size
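Decision-based qHTS: stable cells, 24 h exposure to five compound concentrations, CCCP as control. Fixed cells stained for PINK1 plus nuclear, mitochondrial and cell markers, cytometer read.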
* hit, by the source's call; ? = inconclusive; / = no result shown; [ ] = another dose, or the depositor's remark. Shown are actives, neighbours in structure and some others; about 8.1% of the full set was active somewhere. Unless noted, calls come from the whole dose curve; as a rule, active = well fitted curve in the direction sought with a large enough effect; inconclusive = small, poorly fitted or top-dose-only effect, or another doubt; inactive = no such curve, though single readings can be large; an effect the other way counts as inactive or inconclusive. Potency is the fitted concentration of half-maximal effect.

SMILES	VP16 counter	RORgamma inh	Sfp inh	ClpP mod	Epigenetic derep	PINK1 modulator
CCOC(=O)c1nn(-c2ccccc2)c(=O)cc1OCC(=O)Nc1cccc(OC)c1	/	/	/	3%	/	0%
COc1ccc(CNc2ccccc2SC)cc1OC	1%	-45%	56µM*	1%	4%	2%[38.3 µM]
O=C(O)CCC(=O)Nc1ccc(F)cc1	5%	-20%	19%	0%	-2%	6%
CC1=C(C(=O)OCC2CCCO2)C(c2ccc(C)cc2)C2=C(CCCC2=O)N1 (stereo unspecified)	5%	-6%	-3%	/	-1%	2%
COc1ccc(-c2nc3ccc(NC(C)=O)cc3c(=O)n2Cc2ccccc2)cc1COc1ccc(NC(C)=O)cc1	/	/	/	4%	/	0%
CCOC(=S)SCc1cn2cccc(C)c2n1	-27%	14µM*	?	2%	-1%	0%
O=C(CCl)Nc1ccc(-c2ccccc2)cc1	?	25µM*	19%	2%	-1%	-3%
COc1ccc(-n2c(=O)c(-c3cccs3)nc3cnc(Nc4ccccc4)nc32)cc1	-4%	?	43%	/	/	4.5µM*
CCOC(=O)c1c(NC(=O)C2=C(C)NC(=S)NC2c2ccccc2C(F)(F)F)sc(C)c1C (stereo unspecified)	3.5µM*	?	16µM*	?	0%	2%
CNc1nnc(-c2ccc(N(C)C)cc2)s1	8.9µM*	?	-6%	2%	-2%	1%[38.3 µM]
CC(SC1=NCCS1)C(=O)Nc1nnc(-c2ccc(F)cc2)s1 (stereo unspecified)	?	7.9µM*	8%	-6%	0%	3%
O=C(c1ccc(N2CCCC2)c([N+](=O)[O-])c1)N1CCc2ccccc2C1	/	/	/	/	/	4%
CC(C)CCn1c(O)c(N=Nc2ccccn2)c2ccccc21	11µM*	14µM*	-16%	-2%	0%	11%
CCOC(=O)c1oc2ccc(S(=O)(=O)n3nc(-c4ccccc4)cc3N)cc2c1C	11µM*	-36%	21%	1%	0%	2%
CCCCSc1nc(C)cc(SCC(=O)N/N=C/c2cccc(OC)c2O)n1	1µM*	0.28µM*	12%	-4%	1%	-2%
Cc1ccc(-n2c(-c3cnccn3)n[nH]c2=S)c(Br)c1	-26%	7.9µM*	-5%	/	0%	0%
CCSc1ncc(Cl)c(C(=O)Nc2sc3c(c2C(=O)NCCOC)CCCC3)n1	/	/	/	3%	/	3%
Nc1nn2cc(-c3ccccc3)nc2c2ccccc12	-13%	-22%	-6%	?	1%	-1%
CCc1nnc(NC(=O)CN2CCN(C3CCCCC3)CC2)s1	-7%	0%	89µM*	1%	0%	-2%[38.3 µM]
O=C(OCn1ncc(Cl)c(Cl)c1=O)c1ccc(F)cc1	6.3µM*	?	-3%	/	0%	/
CC1=C(C(N)=O)C(c2cccnc2)n2nc(-c3cccc(C)c3)nc2N1 (stereo unspecified)	?	0%	-2%	32µM*	0%	1%
N#CC(c1cccc(Cl)c1)c1ccc2c(C(F)(F)F)cc(C(F)(F)F)nc2n1 (stereo unspecified)	4µM*	5µM*	-2%	-2%	-1%	?
CC(=O)N1CCN(C(=O)c2ccc(NS(=O)(=O)c3ccc(Cl)c(Cl)c3)cc2)CC1	/	/	/	14µM*	/	-2%
c1ccc2[nH]c(CSc3nc4ccccc4o3)nc2c1	?	2µM*	-16%	-5%	-1%	/
Cn1c(O)c(N=Nc2nc(-c3ccccc3)cs2)c2ccccc21	?	1.1µM*	56µM*	-3%	0%	2%
SMILES	VP16 counter	RORgamma inh	Sfp inh	ClpP mod	Epigenetic derep	PINK1 modulator
O=C(NNC(=O)c1cc(O)c(O)c(O)c1)NC1CCCCC1	-5%	12%	10µM*	-1%	-1%	-1%
O=C(N/N=C/c1cn(-c2cccs2)nc1-c1ccccc1)c1ccccc1Br	6.3µM*	5.6µM*	1%	22µM*	0%	2%
CCOc1ccc(NC(=O)CC2C(=O)N(c3ccccc3)C(=O)N2CCc2sccc2C)cc1 (stereo unspecified)	/	/	/	1%	-5%	0%
CCOc1ccc(NC(=S)Nc2ccc3nsnc3c2)cc1	?	-91%	?	2%	-2%	-2%
Cn1c(NC(=O)/C=C/c2ccco2)cc(=O)n(C)c1=O	18%	17%	56µM*	1%	-1%	1%
Cc1[nH]c2ccccc2c1/C=N/Nc1nncn1N	20%[10 µM]	?	8.9µM*	/	1%[10.1 µM]	1%
CCOC(=O)c1c(C)oc2ncnc(N3CCN(c4ccccc4)CC3)c12	/	/	/	-1%	0%	2%
CC(=O)c1ccc2c(c1)Nc1ccccc1S2	8%	25%	6%	32µM*	0%	-1%
O=C(NC(=S)Nc1ccccc1N1CCCCC1)c1cccs1	?	1.6µM*	25%	1%	0%	20%
O=C(NCc1ccc2c(c1)CCN2C(=O)c1ccccc1)c1cc2ccccc2[nH]1	/	/	/	1%	-1%	1%
CCCCCC(=O)Nc1cccc(C2=NOC3(C2)C[C@@H](C(N)=O)N(C(=O)c2cc([N+](=O)[O-])cc([N+](=O)[O-])c2C)C3)c1 (stereo partly specified)	6%	8%	1%	-1%	-8%	2%
Cc1ccc(-n2nc(C(=O)Nc3ccc(C)c(F)c3)c3c4ccccc4n(C)c3c2=O)cc1	/	/	/	-4%	2%	1%
O=C(O)CCCC(=O)Nc1cccc(-c2nc3ccccc3[nH]2)c1	-17%	-18%	7%	25µM*	0%	-2%
CC(C)(C)c1ccc(O)c(/C=N\O)c1	?	11µM*	22%	-1%	0%	0%
Cc1c(C2(c3cc(C(C)C)c(O)c(Br)c3C)OS(=O)(=O)c3ccccc32)cc(C(C)C)c(O)c1Br	/	/	/	-2%	/	0%
CSc1nc2c(c(=O)n1C)SC(C)C2 (stereo unspecified)	19%	30%	50µM*	-5%	-1%	1%
CCOC(=O)CCCNC(=O)N1CCc2nc(-c3ccc(OC)cc3C)c3c(c2C1)CO[C@@H](c1ccccc1)C3	/	/	7%	/	/	/
CN(Cc1ccc(Cl)cc1Cl)C(=O)CN1C(=O)NC2(CCCC2)C1=O	/	/	/	25µM*	/	-1%
CC1CN(Cc2cccn2-c2cccnc2)Cc2cc(Cl)ccc2O1 (stereo unspecified)	/	/	/	/	/	2%
CCC1=NN(C(=O)Cc2ccc([N+](=O)[O-])cc2)C(O)(c2ccncc2)C1 (stereo unspecified)	3%	18µM*	21%	/	2%	0%
CC(C)Cn1c(/C=C/c2ccc(F)cc2)nc2ccccc21	/	/	/	4%	-1%	5%
O=C(CN1CC[n+]2c(-c3cccs3)csc21)c1ccc(-c2ccccc2)cc1	-23%	5%	-14%	1%	0%	16µM*

Screens deposited in PubChem by National Center for Advancing Translational Sciences (NCATS).
